High-throughput results (PubChem)
USP28 block = blocks human USP28 ubiquitin-rhodamine cleavage. Q96RU2. actives 3% (n = 47,000). purified USP28, Ub-rhodamine cleavage fluorescence, 30 min. AID 1645857. inhibition, % at 25 µM
USP17 block = human USP17-like deubiquitinase inhibition; purified USP17, Ub-rhodamine cleavage fluorescence, 3 h; actives 6.5% (n = 47,000); inhibition, % at 50 µM
USP30 inh = inhibitors of human USP30 deubiquitinase. Q70CQ3. inhibition, % at 25 µM. AID 1645860. actives 5.3% (n = 47,000). purified USP30, Ub-rhodamine cleavage fluorescence
USP8 block = blocks human USP8 ubiquitin-rhodamine cleavage. P40818. purified USP8, Ub-rhodamine cleavage fluorescence, 30 min. inhibition, % at 20 µM. actives 4.2% (n = 47,000)
USP10 block = inhibitors of human USP10 deubiquitinase | inhibition, % at 20 µM | actives 1.1% (n = 47,000) | purified USP10, Ub-rhodamine fluorescence, 60 min
* marks the source's active call; other numbers are inactive results; nt = no result given. Rows were chosen to be rich in hits. Some 14% of all compounds tested hit in one or more screens of this group. No stated cut-off is given here; in the data, active means inhibition above about 30%; inactive means the rest.

SMILES	USP28 block	USP17 block	USP30 inh	USP8 block	USP10 block
O=C(c1cc2cn(C3CC3)cc2s1)N1CCCN(c2ncccn2)CC1	-17	28	-78	83*	-4
Cc1sc(NC(=O)c2ccc(S(=O)(=O)N(C)Cc3ccccc3)cc2)c(C(N)=O)c1C	-19	-15	-46	31*	29
CCOC(=O)c1cc(NC(=O)c2ccc(F)cc2)ccc1N1CCOCC1	nt	-24	nt	-11	-3
Cn1c(CCC(=O)NCc2cc(F)cc(F)c2)nc2ccccc2c1=O	-8	0	-15	15	-1
CCN1C(=O)Cc2cc(NS(=O)(=O)c3cc(C)c(C)cc3OC)ccc21	-17	8	-1	2	8
COc1ccc(OC)c(NC(=O)c2nc(C3CCC3)oc2C)c1	12	15	31*	16	8
CC(C)c1cc(C(=O)N2CCN(C)CC(C(N)=O)C2)on1 (configuration not stated)	1	0	18	-8	2
O=C(Nc1nnc(C(F)(F)F)s1)C1CCN(C(=O)c2ccc(F)cc2)CC1	2	1	4	-2	4
Cc1c(C(=O)N2CCOCC2)oc2c1C(O)CC(C)(C)C2 (configuration not stated)	8	16	23	3	1
COc1cccc(N2CC(=O)Nc3c(oc4nc(-c5ccccc5)cc(C)c34)C2=O)c1	4	3	37*	32*	26
Cc1sc(NC(=O)CN2CCCCC2)nc1-c1ccc2c(c1)CCN2C(=O)CC(C)(C)C	-2	-8	-36	17	-4
O=C(CCc1cccnc1)N1CCCC2(CCCN2Cc2cccc(F)c2)C1 (configuration not stated)	9	11	44*	-81	-3
Cn1c(SCC(=O)Nc2ccc3c(c2)OCCO3)nnc1-c1ccncc1	39*	5	21	22	0
O=C(NCc1ccc2c(c1)OCO2)c1ccc(C2SCC(=O)N2Cc2ccco2)cc1 (configuration not stated)	22	56*	5	36*	7
O=C(NCCCN1CCOCC1)C1CCCN(c2ncnc3nc[nH]c23)C1 (configuration not stated)	7	15	23	1	5
COc1ccc(-n2nnc(C(=O)NCCc3ccccc3)c2C2CC2)cc1	13	10	3	0	4
CCn1c(=O)c(=O)[nH]c2cc(C(=O)Nc3cccc(-c4csc(C)n4)c3)ccc21	75*	58*	-14	18	2
Cc1nc2cc(NC(=O)C3CN(C(=O)c4cnccn4)C3)ccc2s1	54*	-16	4	-25	0
Cn1c(SCC(=O)Nc2ccc3c(c2)OCCO3)nnc1C(F)(F)F	10	-1	2	-11	1
Fc1cccc(-n2cc(-c3noc(-c4ccncc4)n3)nn2)c1	4	11	18	7	0
CC(C)Oc1ccc(C(=O)OCC(=O)Nc2ccc(Oc3ccccc3)cc2)cc1	9	5	4	13	13
COc1ccc(NC(=O)c2nc(C3CCC3)oc2C)cc1Cl	10	3	-2	-1	10
Cc1sc2nc(-c3cccnc3)nc(NCCCN3CCOCC3)c2c1C	4	33*	21	-30	-5
CC(=O)Nc1ccc(NC(=O)CC2N=C(N3CCN(c4ccccc4)CC3)NC2=O)cc1 (configuration not stated)	-49	-16	-15	-6	0
CCOc1ccccc1NC(=O)CNc1cc(C(F)(F)F)ccc1N1CCOCC1	17	17	33*	26	2
SMILES	USP28 block	USP17 block	USP30 inh	USP8 block	USP10 block
COc1ccc(C(=O)CN2C(=O)N(c3cccc(C)c3)S(=O)(=O)c3ccccc32)cc1	-2	-11	1	0	6
Cc1cccc(OCC(=O)Nc2ccc3c(c2)NC(=O)CO3)c1	4	41*	12	0	2
COC(=O)c1cc2c(ccn2C)n1Cc1ccc(F)cc1	-72	-15	-372	52*	-9
Cc1cccc(NS(=O)(=O)c2ccc3[nH]c(=O)cc(C(=O)O)c3c2)c1	18	-28	-32	-60	2
COc1cccc(S(=O)(=O)N2CCc3nc(-c4ccccn4)nc(N4CCOCC4)c3C2)c1	0	-5	24	-16	0
O=C(NCc1cccnc1)C1CCN(S(=O)(=O)c2ccc3c(c2)CCCC3)CC1	11	7	34*	9	7
COC(=O)c1ccccc1NC(=O)c1ccc(S(=O)(=O)N2CCCC2)cc1	5	16	43*	2	7
